# A selection: hits, their analogues and other compounds. The true share with any hit is near 4.7%.
# FH mod: Identification of activators of human fumarate hydratase by quantitative high-throughput screening | Potency, µM (highest dose often 79.9 µM), inactives show top-dose activity change, negative = inhibition, actives largely listed as inhibitors | 54,000 compounds, 0.22% hits | Fumarate hydratase, mitochondrial (Homo sapiens), P07954 | FH coupled MDH/diaphorase resazurin fluorescence, 15 min; note: potency is the fitted concentration of half-maximal effect; % is set by controls: 0 for no effect and ±100 for the full control effect; the screen sought activators but most active calls are inhibition curves; nearly all actives have a fitted effect of over 45% in size
# HTT-AS promoter: HTT-AS promoter activation | HEK293 HTT-AS promoter firefly luciferase reporter, 24 h; response scale: percent change from vehicle, -100% = no light | Potency, µM (titrated, usually from 57.5 µM), for the others: at the highest dose activity change, positive = activation, most hits filed as activators | 48,000 compounds, 0.24% hits | AID 1508624; note: potency is the fitted concentration of half-maximal effect; nearly all actives have a fitted effect of over 55% in size
#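 HEK293 luciferase promoter-reporter cells (2,500/well) plated 24 h, then compounds added at up to 57.5 uM final for 24 h at 37 °C. Firefly luminescence by Dual-Glo, normalized to vehicle (0%) and zero RLU (-100%).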
# GPR32 ag: activates human resolvin D1 receptor GPR32; O75388; CHO-K1 GPR32 beta-arrestin PathHunter luminescence, 90 min; zero percent set by DMSO-only wells; 48,000 compounds, 2.5% hits; activation, % at 76.9 µM;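 active = activation of at least 60% and not above a set upper limit, about 1 call in 100 departs from these limits; inconclusive = activation of 40% to 60%, or above that upper limit; inactive = activation under 40%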; note: 0% is about no effect
# Target sequence (O75388 whole entry, looked up): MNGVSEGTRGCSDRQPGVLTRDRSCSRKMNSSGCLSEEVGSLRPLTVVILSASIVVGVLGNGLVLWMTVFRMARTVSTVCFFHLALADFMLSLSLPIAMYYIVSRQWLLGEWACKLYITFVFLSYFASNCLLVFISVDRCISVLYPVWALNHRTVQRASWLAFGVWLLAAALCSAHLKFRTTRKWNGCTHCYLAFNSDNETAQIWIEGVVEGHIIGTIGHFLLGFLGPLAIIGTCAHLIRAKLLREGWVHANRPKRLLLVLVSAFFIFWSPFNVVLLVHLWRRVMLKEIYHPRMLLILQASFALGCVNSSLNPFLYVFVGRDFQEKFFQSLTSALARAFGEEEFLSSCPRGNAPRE
#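 Agonism was scored as beta-arrestin recruitment to ProLink-fused GPR32 in stably transfected CHO-K1 cells, giving a chemiluminescent beta-Gal signal; compounds were incubated 90 min at 37 °C.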
# NTMT1 inhibitor: inhibitors of human N-terminal methyltransferase NTMT1. Q9BV86. NTMT1 MTase-Glo SAH luminescence, purified enzyme. Potency, µM (series often up to 114 µM), without a hit: top-dose activity change, negative = inhibition, usual class: inhibitors. 59,000 compounds, 2.5% hits. AID 1645870;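 note: potency is the fitted concentration of half-maximal effect; plate controls were DMSO vehicle for no effect and no enzyme for full effect; nearly all actives have a fitted effect of over 65% in size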
# HTT prom inh: inhibits huntingtin promoter activity; 48,000 compounds, 0.93% hits; AID 1508623; Potency, µM (titrated, usually from 57.5 µM), for inactives: at the highest dose activity change, negative = inhibition, hits mostly inhibitors; HEK293 HTT promoter firefly luciferase reporter, 24 h; note: potency is the fitted concentration of half-maximal effect; nearly all actives have a fitted effect of over 50% in size
#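 HEK293 Fluc reporter, 2,500 cells/well, 24 h pre-culture; cpds up to 57.5 uM final, 24 h 37 degrees C; Dual-Glo, 10 min RT; normalized vehicle = 0%, zero RLU = -100%.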
# The depositor's hits bear a star; ? = inconclusive; / = not tested or not shown; ! = not active in a repeat; [ ] = remark or other dose. Unless noted, calls come from the whole dose curve; as a rule, active = well fitted curve in the direction sought with a large enough effect; inconclusive = small, poorly fitted or top-dose-only effect, or another doubt; inactive = no such curve, though single readings can be large; an effect the other way counts as inactive or inconclusive.
SMILES,FH mod,HTT-AS promoter,GPR32 ag,NTMT1 inhibitor,HTT prom inh
COc1cccc(NS(=O)(=O)c2ccc3c(c2)n(C)c(=O)n3C)c1,-11%,-33%,86*,-10%,-32%
O=C(O)[C@H]1Cc2ccccc2CN1,3%[6.31 µM],/,/,-3%[6.45 µM],/
O=C(Cc1ccc(NC(=O)N2CCCCc3ccccc32)cc1)NCc1ccccc1,1%,-29%,-5,10%,?
CCn1cc(C(=O)N2CCN(c3ccccc3F)CC2)c(=O)c2cc(S(=O)(=O)N(C)C3CCCCC3)ccc21,-15%,-13%,6,9%,-4%
O=C1Nc2ccccc2/C1=C/c1cc(O)ccc1O,?,/,/,40µM*,/
CCN(CC)CCNC(=O)c1ccc(-c2nc(CN3CCc4ccccc43)c(C)o2)cc1,-6%,-26%,97*,-14%,-27%
Cc1ccc(Sc2c(C)nn(C(=O)c3ccc(Br)cc3)c2C)cc1,-3%,-21%,40,-9%,-20%
COc1ccc(N(C(=O)Nc2c(C)cccc2C)c2cc(Nc3ccc(N4CCN(C)CC4)cc3)ncn2)c(OC)c1,-3%,/,/,-3%[57.5 µM],/
CC1CCN(c2nc3ccc(C(=O)NCc4ccc(Cl)cc4)cc3s2)CC1,-23%,-79%,-19,-19%,0.25µM*
CCOC(=O)c1ccc(N2CCN(c3cccc(Cl)c3)CC2)c(NC(=O)Nc2ccc(OC)cc2OC)c1,/,/,-25,/,/
O=C(Nc1nnc(SCc2cc(=O)c3ccccc3[nH]2)s1)c1ccccc1,-23%,-34%,33,0%,?
COC(=O)Cn1c(=NC(=O)c2ccc3c(c2)OCCO3)sc2ccccc21,5%,?,-14,13%,26%
COc1ccccc1CNC(=O)Cn1c(-c2cccs2)cc2cc(F)ccc21,-10%,-8%,103*,5%,-22%
O=C(NCCN1CCCCC1)c1ccc(Cn2c(SCc3ccccc3)nc3cccnc32)cc1,-12%,?,-10,40µM*,49%
Cc1ccccc1OCc1nnc(SCc2cc(=O)c3cccc(F)c3[nH]2)n1C,-13%,-27%,26,5%,?
COc1ccc(CNC(=O)Cn2c(=O)oc3cc(S(=O)(=O)N4CCCCCC4)ccc32)cc1,-21%,-25%,61*,1%,?
Cc1oc2ncnc(N3CCOCC3)c2c1C(=O)Nc1ccc(Br)cc1F,-9%,-19%,16,89µM*,-12%
COc1ccc(S(=O)(=O)N(CC(=O)NC(C)c2ccccc2)c2ccc(C)cc2)cc1OC (centres undefined),?,-53%,76*,-2%,?
Cn1c(-c2ccccc2C(F)(F)F)nnc1C12CCC(c3noc(C4CC(F)(F)C4)n3)(CC1)CC2,/,/,/,9%,/
O=S(=O)(Nc1ccc(-c2ccc(N3CCCCC3)nn2)cc1)c1ccc(OC(F)(F)F)cc1,/,/,-3,/,/
Cc1ccc(CSC2=NC(C)(C)Nc3ccccc32)c(C)c1,-25%,-21%,47,?,-22%
CCOC(=O)NNc1nncc2ccccc12,-7%[53.3 µM],7%,3,-1%[57.5 µM],13%
CCOc1cc(OCC)cc(C(=O)Nc2cccc(-c3nc4ccccc4[nH]3)c2)c1,4%,-68%,-18,1%,?
CCOc1ccc(CCNC(=O)CCCn2c(=O)c3cccn3c3cccnc32)cc1,4%,-7%,-12,-5%,0%
CCCCOc1cccc(C(=O)N(Cc2ccc(C)o2)c2ccccn2)c1,-3%,-48%,26,-11%,28µM*
Clc1cccc(-c2noc3ncnc(NC4CCCCC4)c23)c1,-4%,-31%,91*,-3%,?
CCCNC(=O)CCc1c(C)nc2nc(-c3cc(OC)cc(OC)c3)nn2c1C,-23%,-23%,4,-14%,6%
Cc1ccc(CN(C(=O)c2ccc(F)cc2)c2ccccn2)o1,-10%,-13%,-38,-6%,8%
COc1ccc(C(=O)NC(c2ccccc2Cl)c2cc(Cl)c3cccnc3c2O)cc1 (centres undefined),-12%,-41%,-54,29%,8.9µM*
